The values below come from the supplement of paper PMC13094657.

± gives the standard deviation of the averaged measurements.

For the test, the system named is MDA-MB-231. Description: kynurenine production, fold change vs DMSO IFNg/TNF control; higher = more kynurenine produced (less inhibition). As to conditions: pre-treatment time: 18 h then 24 h IFNg/TNF. An outline of the steps: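 In 96-well plates, MDA-MB-231 cells (7 × 10^4/well) were given 24 h to settle, pre-treated for 18 h with each natural product in 0.1% DMSO, and stimulated for 24 h with IFNγ (1 U/ml) and TNF (6.25 ng/ml) at 37°C. Supernatants were processed with trichloroacetic acid and p-dimethylaminobenzaldehyde and read at 492 nm against 0–100 μM standards. In the first screening round, kynurenine production, as fold change over same-plate cytokine-stimulated vehicle wells, was averaged over duplicate plates.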
Regarding `CSC(=O)OCC1=C[C@H](O)[C@H]2C(C(=O)O)=CO[C@@H](O[C@@H]3O[C@@H](CO)[C@@H](O)[C@@H](O)[C@H]3O)[C@H]12` [Paederosidic acid] (compound dose: 10 uM), the kynurenine production is 1.07 ± 0.07. With `C[C@H](CC[C@@H](O[C@@H]1O[C@H](CO)[C@@H](O)[C@H](O)[C@H]1O)C(C)(C)O)[C@H]1CC[C@@]2(C)[C@@H]3CC=C4[C@@H](CC[C@H](O)C4(C)C)[C@]3(C)[C@H](O)C[C@]12C` [Mogroside I A1] (compound dose: 10 uM) the figure was 0.921 ± 0.21; with `C/C=C(/C)C(=O)O[C@H]1C(C)=C[C@]23C(=O)[C@@H](C=C(CO)[C@@H](O)[C@]12O)[C@H]1[C@@H](C[C@H]3C)C1(C)C` [Ingenol 3-Angelate] (compound dose: 10 uM), 0.979 ± 0.16. `CCCCCCCCCCCCCC(=O)O[C@@]12[C@H](O)[C@@H](C)[C@@]3(O)[C@@H](C=C(CO)C[C@]4(O)C(=O)C(C)=C[C@@H]34)[C@H]1C2(C)C` [Phorbol 13-myristate] (compound dose: 10 uM): the kynurenine production stood at 0.635 ± 0.081.

As for `C[C@H]1[C@H](C)CC[C@]2(C(=O)O)CC[C@]3(C)C(=CC[C@@H]4[C@@]5(C)CCC(=O)C(C)(C)[C@@H]5CC[C@]43C)[C@H]12` [Ursonic acid] (compound dose: 10 uM), the kynurenine production stood at 0.733 ± 0.12. With `C[C@@H]1CC[C@@]2(OC1)O[C@H]1C[C@H]3[C@@H]4CC=C5C[C@@H](O)C[C@@H](O)[C@]5(C)[C@H]4CC[C@]3(C)[C@H]1[C@@H]2C` [Ruscogenin] (compound dose: 10 uM) the figure was 1.32 ± 0.2.

On to `CC1(C)CC[C@]2(C(=O)O[C@@H]3O[C@H](CO)[C@@H](O)[C@H](O)[C@H]3O)CC[C@]3(C)C(=CC[C@@H]4[C@@]5(C)CC[C@H](O[C@@H]6O[C@H](C(=O)O)[C@@H](O)[C@H](O)[C@H]6O[C@@H]6O[C@H](CO)[C@@H](O)[C@H](O)[C@H]6O)C(C)(C)[C@@H]5CC[C@]43C)[C@@H]2C1` [Ginsenoside Ro] (compound dose: 10 uM), for which the kynurenine production is 1.05 ± 0.091. `C[C@@H]1O[C@@H](O[C@@H]2[C@H](O)[C@@H](O)[C@H](O[C@H]3CC[C@@]4(C)C(CC[C@]5(C)C4C=C[C@]46OC[C@@]7(CCC(C)(C)CC74)[C@@H](O)C[C@]65C)C3(C)C)O[C@@H]2CO[C@@H]2O[C@H](CO)[C@@H](O)[C@H](O)[C@H]2O)[C@H](O)[C@H](O)[C@H]1O` (some centres not stated) [Saikosaponin C] (compound dose: 10 uM): the kynurenine production came to 1.13 ± 0.18. For `C[C@@]12CC[C@@H]3[C@@](CC[C@H]4[C@@]3(C)CCC[C@@]4(C)C(=O)O)(CC1=O)C2` [Isosteviol] (compound dose: 10 uM), the kynurenine production is 0.998 ± 0.055. With `C=CC(=C)CCC=C(C)C` [Myrcene] (compound dose: 10 uM) the figure was 0.867 ± 0.1.

Take `CC(C)=CCC/C(C)=C/CC/C(C)=C/CC/C=C(\C)CC/C=C(\C)CCC=C(C)C` [Squalene] (compound dose: 10 uM): the kynurenine production was 0.887 ± 0.027.

`CC(CC(=O)C[C@@H](C)[C@H]1CC(=O)[C@@]2(C)C3=C(C(=O)C[C@]12C)[C@@]1(C)CC[C@H](O)C(C)(C)[C@@H]1C[C@@H]3O)C(=O)O` (some centres not stated) [Ganoderic acid B] (compound dose: 10 uM): the kynurenine production was 0.774 ± 0.18. Turning to `C=C(CC[C@@H](C(=O)O)[C@H]1[C@H](O)C[C@@]2(C)C3=C(CC[C@]12C)[C@@]1(C)CC[C@H](OC(C)=O)C(C)(C)[C@@H]1CC3)C(C)C` [Pachymic acid] (compound dose: 10 uM), the kynurenine production was 0.872 ± 0.093.

In the case of `C[C@@H]1O[C@@H](OC[C@H]2O[C@@H](Oc3c(-c4ccc(O)cc4)oc4cc(O)cc(O)c4c3=O)[C@H](O)[C@@H](O)[C@@H]2O)[C@H](O)[C@H](O)[C@H]1O` [Kaempferol 3-rutinoside] (compound dose: 10 uM), the kynurenine production worked out at 0.955 ± 0.049. With `Cc1cc(O)c2c(c1)C(=O)c1cc(O)cc(O[C@@H]3O[C@H](CO)[C@@H](O)[C@H](O)[C@H]3O)c1C2=O` [Emodin-8-glucoside] (compound dose: 10 uM), the kynurenine production is 0.872 ± 0.14. Turning to `O=c1cc(-c2ccc(O)c(O)c2)oc2c([C@@H]3O[C@H](CO)[C@@H](O)[C@H](O)[C@H]3O)c(O)cc(O)c12` [Orientin] (compound dose: 10 uM), the kynurenine production amounted to 0.918 ± 0.1. Next, `CC(=O)OC1C2C(OC(=O)c3ccccc3)C(C)CC2(OC(C)=O)C(=O)C(C)=CC2C(CCC13CO3)C2(C)C` (configuration not stated) [Euphorbia factor L25] (compound dose: 10 uM): 0.911 ± 0.07.
